Structures are written as SMILES. Values joined by “and” are separate entries in the source; they are usually repeats but may differ in a detail not shown here. Equal values may be shown once. Out of some 16,000 compounds screened, about 4,000 (25%) were called active. About 26% were inconclusive and are not listed. Calls come from the whole dose curve; as a rule, active = well fitted curve in the direction sought with a large enough effect; inconclusive = small, poorly fitted or top-dose-only effect, or effect the other way; inactive = no such curve, though single readings can be large or run the other way. Only a sample is shown.

The term AC50 denotes the concentration giving half of the maximal activity seen.
% is set by controls: 0 for no effect and ±100 for the full control effect.

For the assay, the target named is Cytochrome P450 2C9 (Homo sapiens) (UniProt P11712). The assay is described as follows: Cytochrome panel assay with activity outcomes. The note with it: recombinant CYP, pro-luciferin dealkylation, luminescence, p450-cyp2c9; series mostly up to 57.1 µM.
Sequence of Cytochrome P450 2C9 (Homo sapiens) (P11712 whole entry, looked up): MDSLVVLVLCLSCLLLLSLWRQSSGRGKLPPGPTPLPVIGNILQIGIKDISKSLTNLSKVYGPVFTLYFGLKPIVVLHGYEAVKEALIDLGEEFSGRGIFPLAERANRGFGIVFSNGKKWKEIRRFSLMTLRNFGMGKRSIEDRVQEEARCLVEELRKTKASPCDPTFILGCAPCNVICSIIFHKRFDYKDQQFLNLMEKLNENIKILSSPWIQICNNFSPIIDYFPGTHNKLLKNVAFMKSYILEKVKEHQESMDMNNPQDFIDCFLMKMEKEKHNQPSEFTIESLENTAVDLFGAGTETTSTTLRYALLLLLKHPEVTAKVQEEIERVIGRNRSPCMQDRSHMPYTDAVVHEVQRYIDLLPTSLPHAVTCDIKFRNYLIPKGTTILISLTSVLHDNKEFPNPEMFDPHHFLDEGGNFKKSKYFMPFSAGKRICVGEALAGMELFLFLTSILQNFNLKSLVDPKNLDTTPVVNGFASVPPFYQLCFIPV
For the molecule `O=C(N/N=C/c1c[nH]c2ccccc12)c1ccn(Cc2ccc(Cl)cc2Cl)n1`, the AC50 is 1.26 µM (active).

As to `CC1CCN(C(=O)CN(C)S(=O)(=O)c2cccc3nsnc23)CC1`, the AC50 entry was “inactive”.

As for `Cc1ccc(OCC(=O)N2CCN(c3ccc([N+](=O)[O-])c(N4CCOCC4)c3)CC2)cc1`, the AC50 is 7.94 µM (active).

Regarding `CCOC(=O)N1CCC(NC(=O)C2CCN(S(=O)(=O)N3CCCC3)CC2)CC1`, the AC50 result was “inactive”.

Take `COc1ccc(Oc2ncc3ncc(=O)n(C)c3n2)cc1`: the AC50 entry is “inactive”.

Take `C[N+](C)(C)c1ccc([C@H](N)C(=O)O)cc1`: the activity, negative = inhibition is -14.1% [at 11.4 µM] (inactive).

Consider `COc1ccccc1Nc1nc(-c2sc(NC(=O)c3ccccc3)nc2C)cs1`, for which the AC50 was 2.24 µM (active).

For `C/C=C\C[C@@H](C)[C@@H](O)[C@H]1C(=O)N[C@@H](CC)C(=O)N(C)CC(=O)N(C)[C@@H](CC(C)C)C(=O)N[C@@H](C(C)C)C(=O)N(C)[C@@H](CC(C)C)C(=O)N[C@@H](C)C(=O)N[C@H](C)C(=O)N(C)[C@@H](CC(C)C)C(=O)N(C)[C@@H](CC(C)C)C(=O)N(C)[C@@H](C(C)C)C(=O)N1C`, the AC50 result was “inactive”.

As for `CCc1nnc2sc(-c3ccc(NC(=O)c4ccco4)cc3)nn12`, the AC50 result is “inactive”.

`CCc1cc2c(nc1CC)CCN(CC/C(C)=N/O[C@@H](C)c1cn([C@H](CO)Cc3ccccc3)nn1)C2`: the activity, negative = inhibition is 1.31% [at 11.4 µM] (inactive) and -5.84% [at 11.4 µM] (inactive).

In the case of `O=C(CCCCCn1c(=S)[nH]c2cc3c(cc2c1=O)OCO3)N1CCN(C2CCCCC2)CC1`, the AC50 was 1.12 µM (active).

With `COc1ccccc1C1CC(c2c(-c3ccccc3)c3cc(Cl)ccc3[nH]c2=O)=NN1S(C)(=O)=O` (configuration not stated), the AC50 was 2.82 µM (active).

Regarding `COCC(=O)N1CCC2(CC1)CCN(C(=O)Nc1ccc(OC)cc1)CC2`, the AC50 result is “inactive”.

Take `C=CCN(CC=C)C(=S)Nc1ccccc1`: the AC50 entry was “inactive”.

For the molecule `Cc1cccnc1NC(=O)C12CCC(C)(C(=O)O1)C2(C)C` (configuration not stated), the AC50 result is “inactive”.

As to `c1cncc(-c2cc(-n3ccnc3)ncn2)c1`, the activity, negative = inhibition was 12.2% [at 2.29 µM] (inactive).

Turning to `Cn1cnc([N+](=O)[O-])c1Sc1nc(N)nc2c1ncn2Cc1ccccc1`, the activity, negative = inhibition is 4.6% [at 11.4 µM] (inactive).

On to `Cc1ccc(CSc2nc3c(c(SCC(=O)O)n2)CCCC3)cc1`, for which the AC50 was 5.62 µM (active).

Turning to `O=C(CSc1nc2ccccc2o1)Nc1ccccc1N1CCCCCC1`, the AC50 was 12.6 µM (active).

Take `C#CC[N+](CC)(CC)CC#Cc1cccc(Cl)c1`: the AC50 result is “inactive”.

In the case of `CCC1=NN(C(=O)CCc2ccccc2)C(O)(C(F)(F)F)C1` (configuration not stated), the AC50 was 4.47 µM (active).

Turning to `COc1ccccc1NC(=S)NCCc1ccccc1`, the AC50 result was “inactive”.

On to `C1COC(NC(C2CC2)C2CC2)=N1`, for which the AC50 entry is “inactive”.

On to `COc1ccc2cc(CCNC(=O)C3CC3)c(=O)[nH]c2c1`, for which the AC50 result is “inactive”.

For the molecule `CNC(=O)c1c(I)c(C(=O)NCC(=O)Nc2c(I)c(C(=O)O)c(I)c(C(=O)NCCO)c2I)c(I)c(N(C)C(C)=O)c1I`, the AC50 result is “inactive”.

For `COc1ccc(CNc2ncncc2-c2ccccc2C(F)(F)F)c(OC)c1`, the activity, negative = inhibition is -25.4% [at 2.29 µM] (inactive).

Regarding `O=c1c(-c2ccc(F)cc2)nc2cnc(N3CCNCC3)nc2n1Cc1cccs1`, the AC50 is 15.8 µM (active).

Values taken from PubChem BioAssay AID1851 (National Center for Advancing Translational Sciences (NCATS), 2009).
